Assay outcomes (PubChem BioAssay)
Sampled rows, rich in hits. Any-hit rate of the full collection: about 12%.
HP1b chromo inh – HTS for Inhibitors of HP1-beta Chromodomain Interactions with Methylated Histone Tails. Chromobox protein homolog 1 (Homo sapiens), P83916. AlphaScreen HP1-beta / biotin-H3K9me3 peptide binding. Potency, µM (doses to about 114 µM), without a hit: at the highest dose activity change, negative = inhibition, most hits filed as inhibitors. 390,000 tested, 0.56% active; further: nearly all actives have a fitted effect of over 70% in size
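Compound inhibition of the preformed complex between 50 nM HP1-beta and 50 nM biotinylated H3K9me3 peptide was read by AlphaScreen. Buffer was PBS pH 7.4 with 0.01% Tween-20. Incubations ran 30 min at room temperature, with 10 ug/mL donor/acceptor beads.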
JMJD2A Tudor – qHTS Assay for Inhibitors of JMJD2A-Tudor Domain; Potency, µM (highest dose often 114 µM), without a hit: at the highest dose activity change, negative = inhibition, most hits filed as inhibitors; AlphaScreen JMJD2A-Tudor / H3K4me3 peptide binding; Lysine-specific demethylase 4A (Homo sapiens), O75164; 390,000 tested, 4.4% active; AID 504339, 2011; further: on the % scale 0 is the no-effect control and ±100 the full control effect; nearly all actives have a fitted effect of over 50% in size
Target sequence (O75164 whole entry, looked up, the tested form may be a part): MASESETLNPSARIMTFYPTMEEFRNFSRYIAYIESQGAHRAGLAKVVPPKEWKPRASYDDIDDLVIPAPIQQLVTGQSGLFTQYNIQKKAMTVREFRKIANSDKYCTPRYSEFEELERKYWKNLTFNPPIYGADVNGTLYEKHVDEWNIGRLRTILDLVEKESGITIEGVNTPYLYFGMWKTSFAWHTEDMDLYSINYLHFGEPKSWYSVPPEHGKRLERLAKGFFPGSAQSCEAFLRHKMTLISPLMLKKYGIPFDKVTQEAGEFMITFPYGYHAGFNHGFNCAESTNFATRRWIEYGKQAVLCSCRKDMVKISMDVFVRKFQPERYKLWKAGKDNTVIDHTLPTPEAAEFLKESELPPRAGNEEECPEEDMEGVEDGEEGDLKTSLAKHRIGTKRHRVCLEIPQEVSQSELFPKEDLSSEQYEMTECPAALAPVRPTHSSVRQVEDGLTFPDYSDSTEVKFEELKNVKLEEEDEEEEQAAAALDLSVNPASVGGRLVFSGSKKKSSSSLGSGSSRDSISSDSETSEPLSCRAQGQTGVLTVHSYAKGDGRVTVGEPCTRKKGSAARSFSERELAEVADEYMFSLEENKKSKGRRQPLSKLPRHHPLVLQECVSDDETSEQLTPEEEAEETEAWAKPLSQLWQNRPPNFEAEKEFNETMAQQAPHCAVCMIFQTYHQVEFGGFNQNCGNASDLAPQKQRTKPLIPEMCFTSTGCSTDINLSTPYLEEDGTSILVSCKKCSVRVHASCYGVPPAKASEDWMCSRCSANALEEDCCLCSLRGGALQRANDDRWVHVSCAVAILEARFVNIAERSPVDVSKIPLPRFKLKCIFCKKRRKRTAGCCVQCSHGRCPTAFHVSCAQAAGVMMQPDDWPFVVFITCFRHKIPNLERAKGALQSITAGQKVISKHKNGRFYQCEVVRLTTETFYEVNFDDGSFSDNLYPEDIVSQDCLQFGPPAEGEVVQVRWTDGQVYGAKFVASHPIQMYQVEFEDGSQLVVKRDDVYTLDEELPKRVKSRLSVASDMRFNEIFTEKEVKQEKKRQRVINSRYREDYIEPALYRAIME
BAZ2B inh – qHTS Assay for Inhibitors of BAZ2B; Potency, µM (titrated, usually from 114 µM), for the others: top-dose activity change, negative = inhibition, usual class: inhibitors; 360,000 tested, 4.4% active; Bromodomain adjacent to zinc finger domain protein 2B (Homo sapiens), Q9UIF8; AlphaScreen BAZ2B-H3K14Ac peptide displacement; AID 504333, 2011; further: on the % scale 0 is the no-effect control and ±100 the full control effect; nearly all actives have a fitted effect of over 60% in size
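AlphaScreen displacement: compounds (up to 110uM) incubated 30 min at room temperature with a preformed 50 nM BAZ2B/50 nM biotinylated H3K14Ac peptide complex in PBS pH 7.4 with Tween-20. Donor and acceptor beads at 10 ug/mL final added, 20 min light-protected before reading.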
Sfp PPTase inh – qHTS Assay for Inhibitors of Bacillus subtilis Sfp phosphopantetheinyl transferase (PPTase). 4'-phosphopantetheinyl transferase ffp (Bacillus subtilis), Q9F4F7. Biochemical Sfp PPTase activity, qHTS. Potency, µM, without a hit: largest response in the series, negative = inhibition, actives largely listed as inhibitors. 310,000 tested, 3.5% active. AID 1490, 2009;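 further: the enzyme is Sfp with the accession as filed and its product quenches rhodamine fluorescence; 0% = enzyme reaction without inhibitor and -100% = no enzyme wells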
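Sfp 15 nM + cpd, 15 min RT; start w/ rhodamine-CoA 5 uM, BHQ-2-YbbR 12.5 uM (final); 50 mM Hepes pH 7.6, 10 mM MgCl2, 0.01% NP-40, 0.01% BSA; read 525/598 nm at 0 and 30 min.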
G9a inh – qHTS Assay for Inhibitors of Histone Lysine Methyltransferase G9a. Histone-lysine N-methyltransferase EHMT2 (Homo sapiens), Q96KQ7. G9a H3K9 monomethylation, AlphaScreen, 2 h. Potency, µM (doses to about 102 µM), without a hit: at the top dose activity, negative = inhibition, most hits filed as inhibitors. 350,000 tested, 8.8% active. AID 504332, 2011; further: on the % scale 0 is the no-effect control and ±100 the full control effect; nearly all actives have a fitted effect of over 75% in size
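Readings reflect AlphaScreen signal from monomethyl-H3K9 antibody detection. HMT at 20 nM; substrate b-H3K9 500 nM; cofactor SAM 20 uM; 2 h RT reaction; compounds tested as titrations in qHTS with 15 min preincubation.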
* marks the source's active call; other numbers are inactive results; ? = inconclusive; . = not tested or not shown; ! = not confirmed by another sample; [ ] = remark or other dose. The call rests on the fitted dose curve; in most records, active means well fitted curve in the direction sought with a large enough effect; inconclusive means small, poorly fitted or top-dose-only effect, or another doubt; inactive means no such curve, though single readings can be large; an effect the other way counts as inactive or inconclusive. Potency means the concentration at half of the fitted maximal effect.

SMILES	HP1b chromo inh	JMJD2A Tudor	BAZ2B inh	Sfp PPTase inh	G9a inh
CC(=O)Nc1cccc(C(=O)O)n1	14%	?	22µM*	?	8.9µM*
COCc1cc(C)nc2sc(C(=O)N3CCCCC3)c(N)c12	57%	-15%	5%	79µM*	-9%[59 µM]
C=CCn1c(/N=C/c2ccc(N(C)C)cc2)nc2ccccc21	-10%	?	?	13%	45µM*
O=C1OC(c2ccccc2)Cc2cc(C(=O)N3CCN(c4ccc(F)cc4)CC3)ccc21 (stereo unspecified)	0%	-26%	-33%	.	50µM*
Cc1ccc(Cl)cc1NC(=O)c1oc2ccc(S(=O)(=O)N3CCC4(CC3)OCCO4)cc2c1C	27%	-8%	3%	.	8%[59 µM]
Cc1c(-c2ccccn2)c(=O)[nH]n1-c1ccc(F)cc1	28%	?	50µM*	22%	-29%
Cc1ccc(-n2cccc2C(=O)NS(=O)(=O)c2ccc(C)cc2)cc1	50%	-18%	-34%	-9%	-37%
C[C@@]12CCC3c4ccc(OS(=O)(=O)O)cc4CCC3C1CCC2O (stereo partly specified)	.	.	.	19%	.
CCOC(=O)C1=C(Cc2ccc(C)cc2)C(=O)c2ccccc2C1=O	.	.	22µM*	7.9µM*	8.9µM*
CN1C(=O)/C(=C/c2cc(N=Nc3ccccc3)ccc2O)SC1=S	?	5µM*	2.2µM*	-6%	8.9µM*
COc1cc(OC)c(CNC2CCCCCC2)cc1Br	-12%	10µM*	?	14%	35µM*
COc1ccc(-c2cc(C(F)(F)F)n3ncc(C(=O)NCc4ccco4)c3n2)cc1	39%	-10%	-2%	56µM*	3%[59 µM]
O=C(N/N=C/c1ccccc1O)c1cc(=O)[nH]c2ccccc12	.	.	50µM*	8%	1%[59 µM]
CC(C)C[C@@H](CC(=O)N[C@@H](CCC(=O)O)CC(=O)O)NC(=O)[C@@H]1CNCC[C@H]1NC(=O)C[C@H](CCCN)NC(=O)C[C@H](Cc1ccccc1)NC(=O)[C@@H]1CNCC[C@H]1N	.	.	.	-1%	.
COc1ccc(OC)c2c(C)cc(N3CCN(C(=O)c4ccc(F)cc4)CC3)nc12	-27%	?	50µM*	-24%	?
Cn1cccc1Cc1nnc(SCC(=O)NCC2CCCO2)n1-c1ccc(F)cc1 (stereo unspecified)	21%	0%	-6%	-2%	35µM*
C#CCOc1c(Br)cc(/C=C2/C(=O)ON=C2C)cc1OCC	13%	-13%	?	-68%	45µM*
CCOC(=O)CCS(=O)(=O)c1nc(-c2ccccc2)cc(C(F)(F)F)n1	68%	-7%	-4%	10µM*	2.8µM*
CCC1Nc2ncnc(N3CCN(c4ccccn4)CC3)c2N(Cc2ccc(Cl)cc2)C1=O (stereo unspecified)	0%	?	56µM*	.	-26%[2.33 µM]
CCOc1ccc(Cc2n[nH]c(=S)n2N)cc1	?	8.9µM*	-31%	56µM*	?
COc1cc(/C=C2\CC(C(C)(C)C)C/C(=C\c3cc(OC)c(OC)c(OC)c3)C2=O)cc(OC)c1OC (stereo unspecified)	?	?	?	-20%	-31%[2.33 µM]
CN(C)CCCC1(c2ccc(F)cc2)OCc2cc(C#N)ccc21 (stereo unspecified)	10%	-22%	-2%	17%	71µM*!
Cc1ccc(C(=O)N2CCN(c3ccc([N+](=O)[O-])cc3-n3cccc3)CC2)cc1	?	?	?	1%	28µM*
Cc1ccc(C)c(-n2c(-c3ccco3)n[nH]c2=S)c1	-23%	8.9µM*	.	.	.
Cc1ccc(CN(Cc2ccco2)C(=O)c2ccc(Cl)cc2Cl)cc1	25%	1%	8%	.	3%[59 µM]
SMILES	HP1b chromo inh	JMJD2A Tudor	BAZ2B inh	Sfp PPTase inh	G9a inh
O=C(CSc1nc2c(oc3ccccc32)c(=O)n1Cc1ccco1)Nc1ccccc1	46%	-10%	-1%	.	26%[59 µM]
Cc1cc(Cl)c2oc(C(=O)N(C)CC3CCOCC3)c(C)c2c1	23%	?	-12%[57.1 µM]	-9%	46%
Nc1nc(=S)n(-c2ccccc2)[nH]1	?	3.5µM*	?	28µM*	10µM*
COc1ccc(CCNC(=O)CSc2ccsc2[N+](=O)[O-])c(OC)c1	21%	-29%	-29%	11%	?
Cc1c(N=c2scc(-c3ccccc3)n2C)c(=O)n(-c2ccccc2)n1C	4%	-19%	?	-1%	-8%[59 µM]
CCc1ccc2c(-c3cccc(Cl)c3)nc(=O)n(CC)c2n1	.	.	.	-26%	-21%[59 µM]
COc1cc(O)c(/C=N/NC(=O)c2ccncc2)c(OC)c1[N+](=O)[O-]	49%	50µM*	7.9µM*	13%	-28%
S=C(/N=c1/sccn1Cc1ccccc1)NC1CC1	2%	-32%	56µM*	-12%	50µM*
CCn1cc(C(=O)N2CCN(c3ccccc3OC)CC2)c(=O)c2cc(S(=O)(=O)N3CCC(C)CC3)ccc21	0%	-27%	.	.	-7%[59 µM]
O=Nc1c(O)[nH]c2c(Cl)c(Cl)ccc12	.	.	.	-17%	.
Cc1cccc(NC(=O)C(C)SCc2nc3sc(C)c(C)c3c(=O)[nH]2)n1 (stereo unspecified)	33%	-24%	-20%	-19%	45µM*
Cc1ccc(-c2cn(C[C@H]3CC[C@@H]([C@@H]4CC[C@H](Cn5cc(-c6ccc(C)cc6)nn5)O4)O3)nn2)cc1	41%	-16%	39%	10%	.
C=CCSc1nnc(-c2cccc3ccccc23)o1	52%	13µM*	.	.	.
Cc1ccc(C(=O)Cn2nnc(-c3cccs3)n2)cc1	23%	0%	-20%	12%	.
COCCn1c(C)cc(C(=O)COC(=O)c2ccc([N+](=O)[O-])o2)c1C	4%	?	45µM*	4%	79µM*
Cc1cc(C)n(-c2nnc(C)c(=O)[nH]2)n1	20%	1µM*	7.1µM*	63µM*	2µM*
COc1ccc(NC(=S)NC(NC(C)=O)C(Cl)(Cl)Cl)c([N+](=O)[O-])c1 (stereo unspecified)	?	-26%	-6%	-17%	11µM*
Cc1cccc(Nc2cc(C)nc3nc(Cc4ccc(Cl)cc4)nn23)c1	20%	-32%	-9%	.	4%[59 µM]
COc1ccc(/C(C)=N/Nc2nccnc2Cl)cc1	6%	-30%	0%	.	?
